Bioassay records (PubChem BioAssay)
LMNA splice mod = LMNA splicing modulation | HeLa LMNA splicing GFP/RFP minigene ratio, 48 h | Potency, µM (highest dose often 46.1 µM), inactives show at the highest dose ratio change, negative = inhibition, usual class: inhibitors | 0.01% of 200,000 active | AID 1487; active = well fitted inhibition curve with a large enough effect in the signal ratio, with a control signal flat, not every such curve was filed as active; inconclusive = small, poorly fitted or top-dose-only effect, or effect the other way, or a change in a side signal; the % refers to the signal ratio; also: potency is read from the fitted curve at half-maximal effect
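S3 HeLa stable clones carrying a lamin A-EGFP splicing minigene plus DsRed2 were seeded at 600 cells/well in Opti-MEM with 2% FBS, pin-dosed and incubated 48 h at 37°C. Acumen cytometry (488 nm) gave the GFP/RFP total-intensity ratio.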
ALDH1A1 inh = ALDH1A1 (human) enzyme inhibition; P00352; Purified ALDH1A1, NADH fluorescence, propionaldehyde substrate; Potency, µM (doses to about 75.3 µM), for inactives: at the highest dose activity, negative = inhibition, hits mostly inhibitors; 7.3% of 220,000 active;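 also: potency is read from the fitted curve at half-maximal effect; plate controls were no enzyme wells and a reference inhibitor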
Target sequence (P00352 whole entry, looked up): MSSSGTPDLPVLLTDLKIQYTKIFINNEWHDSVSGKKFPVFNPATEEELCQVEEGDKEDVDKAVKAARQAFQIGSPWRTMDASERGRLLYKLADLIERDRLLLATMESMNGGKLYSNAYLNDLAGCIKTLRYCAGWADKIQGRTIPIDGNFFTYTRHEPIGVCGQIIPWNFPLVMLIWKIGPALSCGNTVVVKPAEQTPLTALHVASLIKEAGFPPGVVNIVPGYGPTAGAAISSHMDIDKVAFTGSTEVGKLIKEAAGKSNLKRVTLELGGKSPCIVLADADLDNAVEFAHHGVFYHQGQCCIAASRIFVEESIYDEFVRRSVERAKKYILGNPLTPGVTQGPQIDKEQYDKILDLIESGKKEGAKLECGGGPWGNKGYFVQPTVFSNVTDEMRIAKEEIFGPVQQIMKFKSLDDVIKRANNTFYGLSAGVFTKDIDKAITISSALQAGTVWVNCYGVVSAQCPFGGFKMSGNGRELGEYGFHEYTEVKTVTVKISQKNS
HPGD block = HPGD (human) dehydrogenase inhibition. AID 894. Potency, µM, for the others: at the highest dose activity change, negative = inhibition, most hits filed as inhibitors. 4.3% of 150,000 active. purified HPGD, NADH fluorescence kinetic, PGE2 substrate; also: potency is read from the fitted curve at half-maximal effect
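20 nM HPGD preincubated 15 min at room temperature with compound in 50 mM Tris-HCl pH 8, 0.01% Tween 20. Started with 1 mM NAD+ and 30 uM prostaglandin E2; NADH fluorescence (360/450 nm) read 5 times over 30-s intervals, last minus first.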
KinaseGlo FLuc = counter-screen: inhibitors of Kinase-Glo firefly luciferase; Potency, µM (doses to about 38.3 µM), without a hit: at the top dose activity change, negative = inhibition, hits mostly inhibitors; 0.28% of 200,000 active; Kinase-Glo luciferase, ATP luminescence, 8 min; active = well fitted inhibition curve with a large enough effect; inconclusive = small, poorly fitted or top-dose-only effect; also: potency is read from the fitted curve at half-maximal effect; nearly all actives have a fitted effect of over 60% in size
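Luminescence was the read-out, taken after 8-minute incubation at ambient temperature. Luciferase turned over luciferin with 10 uM ATP in imidazole pH 7.2 buffer containing KCl, MgCl2, Tween 20 and BSA.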
PNC assembly inh = perinucleolar compartment assembly inhibition; 3.1% of 140,000 active; activity change (PNC), negative = inhibition, % at 10 µM; PC3M PTB-GFP, PNC prevalence imaging, 16 h; hits give low values;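 active = readout at or below -70, meaning at least 70% loss of cells showing the perinucleolar compartment, a nuclear body marking cancer cells; inconclusive = readout between -30 and a set limit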;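 also: plate controls were DMSO wells for no effect and camptothecin positive control wells for full effect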
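Read-out is percentage of cells bearing a perinucleolar compartment, from automated 20x imaging of fixed, Hoechst-stained PC3M PTB-GFP cells. Cells were seeded 4 h, then exposed 16 h to compound (23 nl of library stock) in duplicate plates.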
The depositor's hits bear a star; ? = inconclusive; / = no result shown; ! = not confirmed by another sample; [ ] = remark or other dose. Only some compounds are listed: those with a hit (about 10% of all), similar ones and a draw of the others. Unless noted, calls follow the shape of the dose curve; as a rule, active = well fitted inhibition curve with a large enough effect (not every such curve was filed as active); inconclusive = small, poorly fitted or top-dose-only effect, or another doubt; inactive = no such curve, though single readings can be large or run the other way. Unless noted, % is scaled to controls: 0 for no effect and ±100 for the full control effect.

SMILES	LMNA splice mod	ALDH1A1 inh	HPGD block	KinaseGlo FLuc	PNC assembly inh
CCC(=NCCN1CCNCC1)C1=C(O)CC(C)(C)CC1=O	1%	?	-2%	0%	-21
CCc1n[nH]c2c1/C(=N\O)CC(c1ccccc1)C2 (centres undefined)	?	-8%	4µM*	0%	-30
O=C(Cn1c(S(=O)(=O)Cc2ccccc2)nc2ccccc21)N1CCCCC1	-13%	25µM*	-18%	6%	?
CCN(CC)c1ccc(/C=C2/C(=O)c3ccc(C(=O)O)cc3C2=O)cc1	-11%	8.9µM*	11µM*	-11%	-13
Cc1nn(-c2ccc3ccccc3c2)c(=O)c2ccccc12	21%[9.22 µM]	20µM*	/	-9%	/
Cc1cccn2c(CN[C@@H]3CCCC[C@H]3c3ccccc3)c(C(=O)N3CCOCC3)nc12	/	-2%	/	-2%	/
Clc1cccc(N/N=C/c2ccc(N3CCOCC3)s2)c1	10%	11µM*	-29%	1%	17
COc1ccc(CNC(=O)CCCCCn2c(=O)[nH]c3ccccc3c2=O)cc1	-10%[46 µM]	/	/	/	/
CN(C)/N=C/c1c(O)ccc2ccccc12	12%	-2%	32µM*	-4%	-3
COc1ccc(N2C(=O)CC(N3CCC(c4nc5ccccc5[nH]4)CC3)C2=O)cc1 (centres undefined)	7%	?	2%	-1%	-9
CCCC(=O)Nc1ccc(C(=O)NCC2CCCO2)cc1 (centres undefined)	0%	?	11µM*	-5%	-3
CCCCC(=O)Nc1nnc(C)s1	-7%	11%	1%	12%	56
CCOC(=O)C(C)CC(C)C(=O)N1CCOCCOCCN(C(=O)C(C)CC(C)C(=O)OCC)CCOCC1 (centres undefined)	2%	-5%	-4%	2%	-9
COc1ccc(C(=O)N2CCC(C(=O)Nc3ccccc3OC)CC2)cc1	-3%	0%	-4%	4%	-85*
CCOC1=NN(c2ncc(C(F)(F)F)cc2Cl)C(=O)/C1=C/N(C)C	/	1%	/	0%	/
COc1ccc(NC(=S)NC(=O)c2csnn2)cc1	/	1%	/	/	/
Cc1ccc(N2CC(C(=O)OCc3ccc([N+](=O)[O-])cc3)CC2=O)cc1 (centres undefined)	8%	11µM*	25µM*	8%	-28
O=C(Nc1ccccc1)c1ccccc1OCc1cccc([N+](=O)[O-])c1	-1%	?	-3%	-1%	-99*
C1CCN(CC[C@@H]2CCCCN2)CC1	/	7%[13.5 µM]	-8%	-1%[7.66 µM]	/
COc1ccccc1CCn1c(=O)c(-c2ccc(Cl)cc2)nc2cncnc21	/	6%	-3%	-2%	/
COc1cc(O)oc1C=Nc1ccc(Cl)cc1Cl	9%	14µM*	?	-6%	77
CC(C)c1ccc(CNc2c([N+](=O)[O-])c(=O)oc3ccccc23)cc1	/	0%	/	4%	/
COc1ccc(N2C(=O)CSC23C(=O)N(CC(=O)NCCc2ccccc2)c2ccccc23)cc1 (centres undefined)	17%[46 µM]	/	/	/	/
Nc1c(S(=O)(=O)c2ccccc2)cnc2c(-c3ccc(F)cc3)cnn12	?	?	?	-2%	?
O=C1[C@H]2[C@H]3[C@H](O)[C@H](O)C/C(=N/OC[C@@H](O)COCc4ccco4)[C@@H]3CC[C@@H]2C(=O)N1Cc1ccc2c(c1)OCO2	/	8%[13.5 µM]	/	/	/
SMILES	LMNA splice mod	ALDH1A1 inh	HPGD block	KinaseGlo FLuc	PNC assembly inh
COc1ccc(Oc2nnnn2-c2ccccc2)cc1	-6%	7.9µM*	-7%	-4%	?
Cc1cc(C)c(S(=O)(=O)N(CC(=O)NCc2cccnc2)C2CCCCC2)c(C)c1	-1%	15%	-8%	-2%	-88*
O=S(=O)(Nc1cccc(S(=O)(=O)N2CCCCCC2)c1)c1ccccc1	/	2µM*	/	-1%	/
CC1(CC(=O)Nc2ccccc2)NC(=S)N(c2ccccc2)N1 (centres undefined)	2%[46 µM]	11µM*	/	4%	/
O=C(CN1C(=O)CCC1=O)Nc1nc(-c2ccc(Oc3ccccc3)cc2)cs1	-16%	-5%	18µM*	6%	-12
Cn1c(=O)c2[nH]c(CCCCc3nc4c([nH]3)c(=O)n(C)c(=S)n4C)nc2n(C)c1=S	/	12%[13.5 µM]	-5%	-3%[7.66 µM]	/
O=c1c(-c2ccccc2)c(O)c2cccc3c2n1CCC3	?	-2%	-17%	-2%	-12
Cc1ccc(/C=N/NC(=O)Cc2cccs2)o1	-12%	13µM*	-21%	0%	-22
CC(=O)N[C@H](Cc1ccc(O)cc1)C(=O)O	/	-7%[13.5 µM]	-5%	-3%[7.66 µM]	/
CC1CCCC(C)N1C(=O)Cc1ccccc1 (centres undefined)	0%	?	20µM*	0%	-2
COc1ccc(OC)c(-n2nnnc2SCC(=O)N2CCN(C(=O)c3ccco3)CC2)c1	1%[46 µM]	?	/	-1%	/
CS(=O)(=O)Nc1ccc(C(=O)Nc2ccc(S(=O)(=O)N3CCCC3)cc2)cc1	-15%[9.22 µM]	25µM*	/	-1%	/
Cc1ccc(C)c(Cn2nnc3c(=O)[nH]c(C4CCCN(C(=O)CC(C)C)C4)nc32)c1 (centres undefined)	7%	1%	10µM*	-1%	18
CC(=O)Nc1ccc(NC(=O)Cn2cnc3c(cnn3C(C)(C)C)c2=O)cc1	-6%	16µM*	1%	-3%	?
Cn1c2ccccc2c2cc(C(=O)NNS(=O)(=O)c3ccc(F)cc3)sc21	-13%	?	?	0%	-88*
O=c1[nH]c(-c2ccc(O)cc2)nc2scc(-c3cccs3)c12	5%[46 µM]	?	/	/	/
Cc1cc(O)c2c(c1)C(=O)c1cccc(O)c1C2=O	?	13µM*!	-6%	-1%	14
CCC(CC)C(=O)c1c[nH]c(C(=O)NCCCN2CCOCC2)c1	-11%	3%	0%	1%	81
c1ccc2c(c1)OCC(c1nnc3n1-c1ccccc1SC3)O2 (centres undefined)	15%	?	13µM*	-1%	-9
Nc1nc(=S)[nH]c2c1C1(CCCC1)Cc1ccccc1-2	4%	-10%	13µM*	-2%	22
CCOC(=O)C1CCCN(C2CC(=O)N(c3ccccc3)C2=O)C1 (centres undefined)	?	?	/	1%	/
COc1ccc(NC(=O)Nc2cc(C)ccc2F)cc1	-1%	6%	-10%	-12%	9
Cc1c(Cl)cccc1NC(=S)NNc1ncc(C(F)(F)F)cc1Cl	1%	14µM*	-11%	2%	-5
COc1cccc(Cn2c(=O)c(CCc3ccccc3)nc3cncnc32)c1	?	-9%	/	/	/
CC(C)(C)c1ccc(OCc2ccc(C(=O)N3CCOCC3)o2)cc1	/	-1%	/	-1%	/
N=C1/C(=C\c2ccc(SCc3ccco3)o2)C(=O)N=C2SC=NN12	8%	7.9µM*	25µM*	-7%	67
OC1(c2ccc(F)cc2)CCN(Cc2nnnn2Cc2cccs2)CC1	4%	4.5µM*	-4%	-3%	-20
CCN(CC)Cc1ccc(Nc2ccnc3cc(Cl)ccc23)cc1O	/	-4%	-9%	0%	/
COCCn1nnnc1CN1C2CCCC1CC(NC(C)=O)C2 (centres undefined)	-4%	6%	-2%	-3%	-18
